Source: PubChem BioAssay
Measured potencies and affinities stand elsewhere. Inconclusive results are not listed. Calls of active or inactive are those of the source.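 The calls were made as follows, unless noted: active = fitted dose curve reaches 40% lysis signal rise at or below the highest valid concentration tested for that sample; inconclusive = flat fit between 30% and 70%, or poor curve fit; inactive = signal falls, stays flat within 30%, or no crossing.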

Experiments:
[1] = fungal growth arrest, C. neoformans – Alamar Blue, cherry-picks, dose response (AID 686998;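 active = falling signal with fitted half-maximal potency no higher than twice the top valid tested dose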)
[2] = C. neoformans lysis by adenylate kinase leakage – AK release luminescence, cherry-picks, dose response (AID 687000);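 also: luminescent detection of adenylate kinase leaking from lysed yeast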
[3] = viability loss in HepG2 hepatoma cells – cell-based, cherry-picks, set 2, cytotoxicity control, dose response (AID 687002;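 active = a dose-response fit showing signal loss, with half-maximal concentration no higher than twice the top tested dose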)
[4] = viability loss in HeLa cells – cell-based, ATP luminescence, cherry-pick samples, cytotoxicity control, dose response (AID 687004;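 active = a fitted half-maximal concentration no higher than twice the top valid tested dose, with signal falling as cells die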)

Measured: outcome

CC(=O)N1[C@H](CO)[C@H](c2ccc(-c3ccccc3)cc2)[C@H]1CNC(=O)C1CC1
inactive: [1] | [2] | [3] | [4]

COc1ccc(NC(=O)Nc2ccc3c(c2)C(=O)N([C@H](C)CO)C[C@@H](C)[C@H](CN(C)S(=O)(=O)c2ccc(Cl)cc2)OCCCC[C@@H](C)O3)cc1
inactive: [1] | [2] | [3] | [4]

O=C(C[C@H]1C[C@@H]2c3cc(NC(=O)c4cccnc4)ccc3O[C@@H]2[C@@H](CO)O1)NCCc1ccccc1
inactive: [1] | [2] | [3] | [4]

C[C@@H]1CCCCO[C@H](CN(C)Cc2ccncc2)[C@@H](C)CN([C@@H](C)CO)C(=O)c2cc(NC(=O)Nc3ccccc3)ccc2O1
inactive: [1] | [2] | [3] | [4]

C[C@H](CO)N1C[C@H](C)[C@@H](CN(C)C(=O)Nc2cccc3ccccc23)Oc2c(cccc2N(C)C)C1=O
inactive: [1] | [2] | [3] | [4]

O=C(Cc1cccs1)N1CCN(c2cccc(Cl)c2)CC1
inactive: [1] | [2] | [3] | [4]

O=C(NC1CCCC1)N1CCCCN2[C@H](CO)[C@@H](c3ccc(-c4cncnc4)cc3)[C@H]2C1
inactive: [1] | [2] | [3] | [4]

CO[C@H]1CC[C@@H]2CCOc3c(C#N)cccc3C(=O)N(C)C[C@H](OC)[C@@H](C)C(=O)N(C)C[C@@H]1O2
inactive: [1] | [2] | [3] | [4]

COCC(=O)NC[C@@H]1N[C@@H](CO)[C@H]1c1ccc(C2=CCCC2)cc1
inactive: [1] | [2] | [3] | [4]

CC(C)(C)SCCNC(=O)CN(c1ccccc1)S(=O)(=O)c1ccc(F)cc1
inactive: [1] | [2] | [3] | [4]

CN1C(=O)c2cc(NS(=O)(=O)c3cccc(F)c3)ccc2OC[C@H]2O[C@H](CC(=O)O)CC[C@H]21
inactive: [1] | [2] | [3] | [4]

CO[C@H]1CN(C)C(=O)c2cc(NC(C)=O)ccc2OC[C@H](C)N(Cc2cccc(F)c2)C[C@@H]1C
inactive: [1] | [2] | [3] | [4]

CO[C@H]1CN(C)C(=O)c2cc(NS(=O)(=O)c3ccc(C)cc3)ccc2OC[C@@H](C)N(C(=O)NC(C)C)C[C@@H]1C
inactive: [1] | [2] | [3] | [4]

O=C(C[C@@H]1C[C@@H]2c3cc(NC(=O)Nc4ccc(F)cc4)ccc3O[C@@H]2[C@@H](CO)O1)NCC1CC1
inactive: [1] | [2] | [3] | [4]

COc1cccc(S(=O)(=O)Nc2ccc3c(c2)[C@H]2C[C@H](CC(=O)NCc4ccccc4F)O[C@@H](CO)[C@H]2O3)c1
inactive: [1] | [2] | [3] | [4]

C/C=C/c1ccc2c(c1)O[C@H](CN(C)S(=O)(=O)c1ccccc1)[C@H](C)CN([C@@H](C)CO)S2(=O)=O
inactive: [1] | [2] | [3] | [4]

Cc1noc(C)c1S(=O)(=O)N(C)C[C@@H]1Oc2c(NC(=O)c3cnccn3)cccc2C(=O)N([C@@H](C)CO)C[C@@H]1C
inactive: [1] | [2] | [3] | [4]

Cc1noc(C)c1NC(=O)Nc1cccc2c1O[C@@H](CN(C)S(=O)(=O)c1cn(C)cn1)[C@@H](C)CN([C@@H](C)CO)C2=O
inactive: [1] | [2] | [3] | [4]

CO[C@H](CN(C)Cc1cc(F)ccc1F)[C@@H](C)CN([C@@H](C)CO)S(=O)(=O)c1ccc(F)cc1
inactive: [1] | [2] | [3] | [4]

O=C1CCC(C(=O)Nc2ccc(Cl)cc2)N1 (stereo not given)
inactive: [1] | [2] | [3] | [4]

CNC(=O)C[C@H]1CC[C@H]2[C@H](COc3ccc(NC(=O)Nc4ccccc4)cc3C(=O)N2C)O1
inactive: [1] | [2] | [3] | [4]

CC=Cc1ccc2n(c1=O)C[C@@H]1[C@@H](CO)[C@H](C(=O)N3CCCCC3)N(Cc3ccccc3)[C@H]21 (mixture of isomers)
inactive: [1] | [2] | [3] | [4]

COC(=O)N(C)C[C@H]1OCc2cn(nn2)CCCC(=O)N([C@H](C)CO)C[C@@H]1C
inactive: [1] | [2] | [3] | [4]

O=C(N[C@H]1CC[C@@H](CCn2cc(-c3ccccc3)nn2)O[C@@H]1CO)c1cnccn1
inactive: [1] | [2] | [3] | [4]

CC(C)NC(=O)Nc1ccc2c(c1)C(=O)N([C@@H](C)CO)C[C@@H](C)[C@@H](CN(C)S(=O)(=O)c1ccc(Cl)cc1)OCCCC[C@@H](C)O2
inactive: [1] | [2] | [3] | [4]

CC(C)NC(=O)Nc1cccc2c1O[C@H](CN(C)C)[C@H](C)CN([C@@H](C)CO)C2=O
inactive: [1] | [2] | [3] | [4]

Cc1ccc(S(=O)(=O)Nc2ccc3c(c2)C(=O)N([C@H](C)CO)C[C@H](C)[C@@H](CN(C)Cc2ccccc2)O3)cc1
inactive: [1] | [2] | [3] | [4]

COc1ccc(NC(=O)Nc2ccc3c(c2)C(=O)N([C@H](C)CO)C[C@@H](C)[C@@H](CN(C)S(=O)(=O)c2ccc(Cl)cc2)OCCCC[C@H](C)O3)cc1
inactive: [1] | [2] | [3] | [4]

C[C@@H]1CN([C@@H](C)CO)C(=O)c2cc(NS(=O)(=O)c3ccc(F)cc3)ccc2O[C@@H](C)CCCCO[C@@H]1CN(C)Cc1ccc2c(c1)OCO2
inactive: [1] | [2] | [3] | [4]

O=C(NC1CCCCC1)N[C@H]1C=C[C@@H](CC(=O)N2CCOCC2)O[C@H]1CO
inactive: [1] | [2] | [3] | [4]

C[C@@H]1CN([C@H](C)CO)C(=O)c2cccc(NC(=O)C3CC3)c2O[C@H]1CN(C)Cc1ccc(C(=O)O)cc1
inactive: [1] | [2] | [3] | [4]

Cc1noc(C)c1S(=O)(=O)Nc1ccc2c(c1)CC(=O)N([C@@H](C)CO)C[C@H](C)[C@@H](CN(C)S(=O)(=O)c1cn(C)cn1)O2
inactive: [1] | [2] | [3] | [4]

CNC(=O)CSc1ncnc2c1cnn2-c1ccccc1
inactive: [1] | [2] | [3] | [4]

C=CCNC(=O)CN(c1ccc(F)cc1)S(=O)(=O)c1ccc(OC)cc1
inactive: [1] | [2] | [3] | [4]

CC(C)NC(=O)Nc1ccc2c(c1)CC(=O)N([C@@H](C)CO)C[C@H](C)[C@H](CN(C)Cc1ccc3c(c1)OCO3)O2
inactive: [1] | [2] | [3] | [4]

O=C(C[C@H]1C=C[C@H](NC(=O)Nc2cc(F)ccc2F)[C@@H](CO)O1)NCCCN1CCOCC1
inactive: [1] | [2] | [3] | [4]

CN1CCc2c(sc(N)c2C(=O)c2ccc(Cl)cc2)C1
inactive: [1] | [2] | [3] | [4]

O=C(c1cccnc1)N1CCC(Oc2ccc(C(=O)N3CCCC(O)C3)cc2)CC1 (stereo not given)
inactive: [1] | [2] | [3] | [4]

COc1ccc(-n2ncc3c(SCC(=O)N4CCN(c5ccccc5OC)CC4)ncnc32)cc1
inactive: [1] | [2] | [3] | [4]

CCC(=O)Nc1ccc2c(c1)C(=O)N(C)C[C@@H](OC)[C@H](C)CN[C@@H](C)CO2
inactive: [1] | [2] | [3] | [4]

COc1ccccc1C(=O)Nc1ccc2c(c1)C(=O)N(C)C[C@@H](OC)[C@H](C)CN(C)[C@@H](C)CO2
inactive: [1] | [2] | [3] | [4]

C[C@@H]1CN([C@H](C)CO)C(=O)c2cc(NS(=O)(=O)c3cn(C)cn3)ccc2O[C@H]1CN(C)C(=O)Nc1cccc2ccccc12
inactive: [1] | [2] | [3] | [4]

COc1ccc(CNC(=O)C[C@H]2CC[C@H]3[C@@H](COc4ccc(NC(=O)C5CC5)cc4C(=O)N3C)O2)cc1
inactive: [1] | [2] | [3] | [4]

CCOc1cc(/C=N/NC(=O)CCCC(=O)NC2CCCCC2)ccc1O
inactive: [1] | [2] | [3] | [4]

O=C(O)C[C@@H]1CC[C@@H]2[C@H](COC[C@H](O)CN2S(=O)(=O)c2ccc(F)cc2)O1
inactive: [1] | [2] | [3] | [4]

Cc1ccc(S(=O)(=O)N2C[C@@H](O)COC[C@H]3O[C@H](CC(=O)NCc4ccc5c(c4)OCO5)CC[C@@H]32)cc1
inactive: [1] | [2] | [3] | [4]

COCC#Cc1cnc2c(c1)C(=O)N([C@H](C)CO)C[C@@H](C)[C@@H](CN(C)C(=O)Nc1ccc(OC)cc1)O2
inactive: [1] | [2] | [3] | [4]

CCCNC(=O)N1C[C@@H]2[C@H](c3ccccc31)[C@H](CO)N2Cc1ccc(OC)cc1
inactive: [1] | [2] | [3] | [4]

CN1[C@@H]2c3ccc(-c4cccnc4)c(=O)n3C[C@@H]2[C@@H](CO)[C@@H]1C(=O)N1CCc2ccccc2C1
inactive: [1] | [2] | [3] | [4]

CO[C@@H]1CN(C)C(=O)c2ccc(NC(=O)C3CC3)cc2OC[C@H](C)N(Cc2ccc(F)cc2)C[C@H]1C
inactive: [1] | [2] | [3] | [4]

CN1CCN(C(=O)CN(c2ccc(I)cc2)S(=O)(=O)c2ccccc2)CC1
inactive: [1] | [2] | [3] | [4]

CC(C)NC(=O)N(C)C[C@@H]1OCCCC[C@H](C)Oc2ccc(NC(=O)Cc3ccccc3)cc2C(=O)N([C@H](C)CO)C[C@H]1C
inactive: [1] | [2] | [3] | [4]

COc1ccccc1NC(=O)N[C@@H]1CC[C@H](CCn2cc(-c3ccccc3OC)nn2)O[C@H]1CO
inactive: [1] | [2] | [3] | [4]

C[C@H]1CN([C@@H](C)CO)C(=O)Cc2cc(NC(=O)Nc3cccc4ccccc34)ccc2O[C@H]1CN(C)S(=O)(=O)c1cccs1
inactive: [1] | [2] | [3] | [4]

Cc1cccc(C)c1NC(=O)C(C)N1CCCC1 (stereo not given)
inactive: [1] | [2] | [3] | [4]
